# Results: the supplement of paper PMC9117331
# Key:
# Settings in all cases: 0.5 µM; time after treatment 48 h; PC9 signalome
# PC9 [1] = test: AKT reporter activity score (signed KS statistic vs DMSO) (signed KS statistic (-1 to 1)); higher = stronger activation of the pathway reporter relative to DMSO
# PC9 [2] = test: RAR reporter activity score (signed KS statistic vs DMSO) (signed KS statistic (-1 to 1)); higher = stronger activation of the pathway reporter relative to DMSO
# PC9 [3] = test: PKC reporter activity score (signed KS statistic vs DMSO) (signed KS statistic (-1 to 1)); higher = stronger activation of the pathway reporter relative to DMSO
# PC9 [4] = test: PKA reporter activity score (signed KS statistic vs DMSO) (signed KS statistic (-1 to 1)); higher = stronger activation of the pathway reporter relative to DMSO
# PC9 [5] = test: p38 reporter activity score (signed KS statistic vs DMSO) (signed KS statistic (-1 to 1)); higher = stronger activation of the pathway reporter relative to DMSO
# PC9 [6] = test: HIF reporter activity score (signed KS statistic vs DMSO) (signed KS statistic (-1 to 1)); higher = stronger activation of the pathway reporter relative to DMSO
# PC9 [7] = test: ERK reporter activity score (signed KS statistic vs DMSO) (signed KS statistic (-1 to 1)); higher = stronger activation of the pathway reporter relative to DMSO
# PC9 [8] = test: JNK reporter activity score (signed KS statistic vs DMSO) (signed KS statistic (-1 to 1)); higher = stronger activation of the pathway reporter relative to DMSO
# PC9 [9] = test: WNT reporter activity score (signed KS statistic vs DMSO) (signed KS statistic (-1 to 1)); higher = stronger activation of the pathway reporter relative to DMSO
# PC9 [10] = test: NFkB reporter activity score (signed KS statistic vs DMSO) (signed KS statistic (-1 to 1)); higher = stronger activation of the pathway reporter relative to DMSO
# PC9 [11] = test: YAP/TAZ reporter activity score (signed KS statistic vs DMSO) (signed KS statistic (-1 to 1)); higher = stronger activation of the pathway reporter relative to DMSO
Compound,AKT reporter activity score (PC9 [1]),RAR reporter activity score (PC9 [2]),PKC reporter activity score (PC9 [3]),PKA reporter activity score (PC9 [4]),p38 reporter activity score (PC9 [5]),HIF reporter activity score (PC9 [6]),ERK reporter activity score (PC9 [7]),JNK reporter activity score (PC9 [8]),WNT reporter activity score (PC9 [9]),NFkB reporter activity score (PC9 [10]),YAP/TAZ reporter activity score (PC9 [11])
CCN(CC)CCNC(=O)c1c(C)[nH]c(/C=C2\C(=O)Nc3ccc(F)cc32)c1C [Sunitinib Malate (Sutent)],0.076,-0.28,-0.0463,0.13,0.139,-0.147,0.0665,0.0727,-0.103,-0.134,-0.0629
CC(C)n1nc(-c2ccc3oc(N)nc3c2)c2c(N)ncnc21,-0.075,0.0862,0.0627,0.217,-0.392,-0.124,-0.188,-0.194,0.164,0.0979,0.144
CO[C@H]1C[C@@H]2CC[C@@H](C)[C@@](O)(O2)C(=O)C(=O)N2CCCC[C@H]2C(=O)O[C@H]([C@H](C)C[C@@H]2CC[C@@H](O)[C@H](OC)C2)CC(=O)[C@H](C)/C=C(\C)[C@@H](O)[C@@H](OC)C(=O)[C@H](C)C[C@H](C)/C=C/C=C/C=C/1C [Rapamycin (Sirolimus)],0.0788,-0.291,-0.0424,0.0838,-0.0405,-0.242,0.0931,-0.0966,0.0535,0.0606,0.12
CO[C@H]1C[C@@H]2CC[C@@H](C)[C@@](O)(O2)C(=O)C(=O)N2CCCC[C@H]2C(=O)O[C@H]([C@H](C)C[C@@H]2CC[C@@H](OP(C)(C)=O)[C@H](OC)C2)CC(=O)[C@H](C)/C=C(\C)[C@@H](O)[C@@H](OC)C(=O)[C@H](C)C[C@H](C)/C=C/C=C/C=C/1C [Deforolimus (MK-8669)],0.241,-0.292,-0.044,0.262,0.178,-0.232,0.0405,-0.0745,0.0613,0.151,0.142
Cn1cnc2c(F)c(Nc3ccc(Br)cc3Cl)c(C(=O)NOCCO)cc21 [AZD6244 (Selumetinib)],0.282,-0.154,-0.074,-0.0961,0.0759,-0.125,-0.348,0.145,0.091,0.0644,0.164
CC(=O)Nc1cccc(-n2c(=O)n(C3CC3)c(=O)c3c(Nc4ccc(I)cc4F)n(C)c(=O)c(C)c32)c1,0.278,0.158,-0.0489,-0.226,0.0617,-0.114,-0.491,0.181,0.129,0.158,0.324
CC(C)n1nc(-c2cc3cc(O)ccc3[nH]2)c2c(N)ncnc21,-0.0564,-0.222,-0.0669,0.116,0.0578,-0.329,-0.108,-0.0693,0.0845,0.195,0.186
C=CC(=O)Nc1cccc(Sc2nc(Nc3ccc(N4CCN(C)CC4)cc3)ncc2Cl)c1,-0.364,0.467,0.0576,-0.418,-0.318,0.106,-0.698,0.15,0.172,0.174,0.338
CN1CCN(c2nc(C3=C(c4c[nH]c5ccccc45)C(=O)NC3=O)c3ccccc3n2)CC1 [Sotrastaurin (AEB071)],0.195,-0.104,0.0333,0.144,0.268,0.0348,-0.0912,0.155,0.0742,-0.26,-0.0765
CCn1c(-c2nonc2N)nc2c(C#CC(C)(C)O)ncc(OC[C@H]3CCCNC3)c21,-0.513,-0.292,-0.0561,0.119,-0.189,-0.224,0.134,0.058,0.151,0.0699,-0.0459
